Results on 20 compounds are retold here after PubChem BioAssay.

A number with no mark means an inactive call. For some of these results: Results with a measured potency or affinity are listed apart. The source made the active and inactive calls. Unless noted, how the calls were made is not given here.

Assay [1] is described as follows: antimalarial activity against Dd2 strain (AID 2302;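 active means growth inhibition above 50% at the single 2 µM test dose, taken to imply half-maximal potency below 2 µM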;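 further: 0% = DMSO untreated growth and 100% = chloroquine plus artemisinin killed control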). Particulars: P. falciparum Dd2 in RBCs, LDH growth readout, 72 h; at 2 µM; hits give high values.
Assay [2] can be described thus: human hepatoma cell viability loss – ATP luminescence, cytotoxicity control for P. falciparum antimalarial project, primary screen (AID 2303;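 active means inhibition above 50%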;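 further: 0% = DMSO wells and 100% = digitonin-killed cells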). As to conditions: HepG2 viability, 24-48 h, at 10 µM, hits give high values.
The target in assay [3] is L-lactate dehydrogenase (Plasmodium falciparum (isolate CDC / Honduras)) (UniProt Q27743). Briefly: PfLDH activity inhibition – cell lysate, 3D7 strain, counter-screen for P. falciparum growth inhibition project (AID 2304).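 Further: 0% = vehicle and 100% = reference inhibitor.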 As to conditions: P. falciparum 3D7 crude extract, LDH APAD/NBT absorbance; at 2 µM; hits give high values. In general terms: A counterscreen serves to expose hits that act by an unwanted route or on another target.
Sequence of L-lactate dehydrogenase (Plasmodium falciparum (isolate CDC / Honduras)) (Q27743 whole entry, looked up): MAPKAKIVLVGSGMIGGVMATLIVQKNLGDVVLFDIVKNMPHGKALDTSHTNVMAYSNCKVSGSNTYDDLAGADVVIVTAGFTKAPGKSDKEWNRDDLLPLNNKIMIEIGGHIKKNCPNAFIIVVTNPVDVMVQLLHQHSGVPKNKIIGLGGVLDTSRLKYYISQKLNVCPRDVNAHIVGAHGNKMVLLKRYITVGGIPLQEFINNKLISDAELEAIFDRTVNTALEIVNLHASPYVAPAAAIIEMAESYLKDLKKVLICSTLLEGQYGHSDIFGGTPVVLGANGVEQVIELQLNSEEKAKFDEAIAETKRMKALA

Assay [4] in a line: inhibition of 3D7 malaria parasite growth – strain 3D7 (AID 2306).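 Further: 0% = DMSO wells and 100% = chloroquine plus artemisinin control wells.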 Particulars: P. falciparum 3D7 erythrocytic growth, LDH absorbance, 72 h; at 2 µM; hits give high values.
The target in assay [5] is Calcium-dependent protein kinase 1 (Plasmodium falciparum (isolate 3D7)) (UniProt P62344). The assay can be described thus: PfCDPK1 kinase inhibitors, biochemical, TCAMS library (AID 1159585; cut-off not given, nearly all actives have IC50 up to about 0.98 µM;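 further: inhibitors leave more ATP so luminescence rises with inhibition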). Particulars: recombinant PfCDPK1, Kinase-Glo ATP depletion luminescence. For orientation: Kinase-Glo measures the ATP left after a reaction by luminescence.
Sequence of Calcium-dependent protein kinase 1 (Plasmodium falciparum (isolate 3D7)) (P62344 whole entry, looked up): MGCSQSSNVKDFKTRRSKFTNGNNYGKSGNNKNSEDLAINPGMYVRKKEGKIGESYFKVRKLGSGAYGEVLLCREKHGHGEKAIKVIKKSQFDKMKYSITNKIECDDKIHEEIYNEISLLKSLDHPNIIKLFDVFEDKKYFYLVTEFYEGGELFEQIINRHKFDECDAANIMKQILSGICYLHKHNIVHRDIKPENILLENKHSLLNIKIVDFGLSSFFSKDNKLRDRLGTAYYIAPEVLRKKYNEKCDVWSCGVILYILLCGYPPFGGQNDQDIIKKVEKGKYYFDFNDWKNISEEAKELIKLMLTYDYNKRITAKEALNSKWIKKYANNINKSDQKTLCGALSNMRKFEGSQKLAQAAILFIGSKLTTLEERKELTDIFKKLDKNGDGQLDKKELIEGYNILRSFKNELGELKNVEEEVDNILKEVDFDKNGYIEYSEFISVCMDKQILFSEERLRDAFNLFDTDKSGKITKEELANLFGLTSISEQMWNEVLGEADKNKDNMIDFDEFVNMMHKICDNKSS
Assay [6] has as its target Plasmodium falciparum protein kinase 6 (PK6, PF3D7_1337100) (UniProt Q8IDW1). Briefly: PfPK6 kinase inhibitors, biochemical, TCAMS library (AID 1159586). As to conditions: recombinant PfPK6, Kinase-Glo ATP depletion luminescence.
Assay [7] deals with Protein kinase 7 (PK7), Plasmodium falciparum 3D7 (PF3D7_0213400) (UniProt Q7YTF7). Briefly: inhibition of Plasmodium PK7 catalytic activity – biochemical, TCAMS antimalarial set, Kinase-Glo luminescence (AID 1159587). As to conditions: recombinant PfPK7, Kinase-Glo ATP depletion luminescence.
Sequence of Protein kinase 7 (PK7), Plasmodium falciparum 3D7 (PF3D7_0213400) (Q7YTF7 1-343): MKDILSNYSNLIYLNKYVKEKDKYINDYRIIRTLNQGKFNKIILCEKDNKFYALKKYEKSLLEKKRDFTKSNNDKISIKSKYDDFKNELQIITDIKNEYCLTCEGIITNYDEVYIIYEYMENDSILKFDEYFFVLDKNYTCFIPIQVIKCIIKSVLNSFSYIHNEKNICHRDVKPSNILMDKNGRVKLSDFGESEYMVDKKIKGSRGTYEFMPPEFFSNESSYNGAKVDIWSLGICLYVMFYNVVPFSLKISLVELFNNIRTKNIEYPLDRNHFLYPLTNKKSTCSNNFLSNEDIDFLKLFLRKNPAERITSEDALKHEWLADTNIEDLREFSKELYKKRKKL
Assay [8] deals with Calcium-dependent protein kinase 4 (Plasmodium falciparum (isolate 3D7)) (UniProt Q8IBS5). Briefly: PfCDPK4 kinase inhibitors, biochemical, TCAMS library (AID 1159588; cut-off not given, nearly all actives have IC50 up to about 0.91 µM). Particulars: recombinant PfCDPK4, Kinase-Glo ATP depletion luminescence.
Sequence of Calcium-dependent protein kinase 4 (Plasmodium falciparum (isolate 3D7)) (Q8IBS5 whole entry, looked up): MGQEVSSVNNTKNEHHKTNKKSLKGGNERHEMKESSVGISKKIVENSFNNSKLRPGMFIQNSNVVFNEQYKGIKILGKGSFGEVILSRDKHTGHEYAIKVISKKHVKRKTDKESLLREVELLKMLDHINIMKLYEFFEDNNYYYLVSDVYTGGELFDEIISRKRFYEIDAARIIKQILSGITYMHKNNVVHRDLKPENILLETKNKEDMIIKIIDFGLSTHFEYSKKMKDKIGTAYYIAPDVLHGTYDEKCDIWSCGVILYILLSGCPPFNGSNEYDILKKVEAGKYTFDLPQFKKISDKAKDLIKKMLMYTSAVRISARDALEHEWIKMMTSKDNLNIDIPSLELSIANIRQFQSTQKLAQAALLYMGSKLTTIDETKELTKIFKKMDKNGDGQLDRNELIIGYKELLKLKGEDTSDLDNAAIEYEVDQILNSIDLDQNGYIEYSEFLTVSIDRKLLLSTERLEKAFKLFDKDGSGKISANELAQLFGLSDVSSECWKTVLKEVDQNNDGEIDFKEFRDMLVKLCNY

Sequence of Plasmodium falciparum protein kinase 6 (PK6, PF3D7_1337100) (Q8IDW1 1-305): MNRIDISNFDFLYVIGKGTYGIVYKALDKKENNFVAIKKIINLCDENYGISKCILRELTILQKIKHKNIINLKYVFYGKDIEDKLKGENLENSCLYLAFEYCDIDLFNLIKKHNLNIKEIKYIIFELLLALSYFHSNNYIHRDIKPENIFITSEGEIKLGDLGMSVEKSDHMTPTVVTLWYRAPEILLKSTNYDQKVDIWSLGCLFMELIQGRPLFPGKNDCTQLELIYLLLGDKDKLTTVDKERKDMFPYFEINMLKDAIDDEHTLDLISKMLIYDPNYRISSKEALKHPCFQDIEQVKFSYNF

With `c1cc(OCCN2CCCC2)ccc1CNC1CCN(CC2CCCCC2)CC1`, the growth inhibition is 54% (active) in assay [1] and 101% (active) in assay [4]. Besides, the values for the inhibition in assay [2] and in assay [3] were 15% and 5%, respectively. The result in assay [5], in assay [6], in assay [7] and in assay [8] was inactive.

As to `Cc1cc(-c2nc3ccc(CN4CCN(C)CC4)cc3[nH]2)nn1Cc1cc(Cl)ccc1OCc1ccccc1`, the growth inhibition was 52% (active) in assay [1] and 100% (active) in assay [4]. The inhibition in assay [2] is 3%; in assay [3] it was 1%. The outcome in assay [5], in assay [6], in assay [7] and in assay [8] was inactive.

As to `COc1ccc(-c2ccc3c(-c4ccc(F)cc4)cnc(N)c3c2)cn1`, the growth inhibition in assay [1] was 86% (active); in assay [4], 99% (active). Further, the inhibition was 4% in assay [2] and -5% in assay [3]. Also, the outcome in assay [5], in assay [6], in assay [7] and in assay [8] was inactive.

Turning to `Oc1cccc(Nc2nc(NCc3ccccc3)c3ccccc3n2)c1`, the growth inhibition in assay [1] is 99% (active); in assay [4], 95% (active). Besides, the inhibition is 21% in assay [2] and -7% in assay [3]. For the same compound, the result in assay [5], in assay [6], in assay [7] and in assay [8] was inactive.

For the compound `CCc1cccc(NC(=O)/C=C/c2ccc3c(c2)CN(C)CC3)c1`, the growth inhibition is 91% (active) in assay [1] and 94% (active) in assay [4]. Besides, the figures for the inhibition in assay [2] and in assay [3] were 8% and -1%, respectively. The result in assay [5], in assay [6], in assay [7] and in assay [8] was inactive.

Turning to `O=C(NCc1cccc(F)c1)Nc1cccc(-c2ccc(-c3nc4ccc(F)cc4[nH]3)cc2)c1`, the growth inhibition is 0% in assay [1] and 84% (active) in assay [4]. Also, the inhibition was 46% in assay [2] and -3% in assay [3]. The outcome in assay [5], in assay [6], in assay [7] and in assay [8] was inactive.

Regarding `CCN(CC)c1ccc(C(c2ccc(N(CC)CC)cc2)c2ccc([N+](=O)[O-])cc2)cc1`, the growth inhibition in assay [1] was 63% (active); in assay [4], 82% (active). Also, the inhibition in assay [2] is 20%; in assay [3] it was 0%. Moreover, the outcome in assay [5], in assay [6], in assay [7] and in assay [8] was inactive.

For the compound `CN1CCCC1CCNCc1cccc(-c2cnc(N(C)C3CCCCC3)nc2)c1` (stereo not given), the growth inhibition is 95% (active) in assay [1] and 99% (active) in assay [4]. Moreover, the inhibition is 98% (active) in assay [2] and 2% in assay [3]. Besides, the outcome in assay [5], in assay [6], in assay [7] and in assay [8] was inactive.

As to `CC[C@H](C)CNC(=O)c1cncc(-c2cccc(CNCCCc3ccccc3)c2)c1`, the results for the growth inhibition in assay [1] and in assay [4] were 0% and 95% (active), respectively. The inhibition in assay [2] was 9%; in assay [3], 1%. In addition, the result in assay [5], in assay [6], in assay [7] and in assay [8] was inactive.

Consider `COc1ccccc1-n1c(SCC(=O)c2ccc3c(c2)CC(=O)N3C)nnc1-c1cccs1`, for which the growth inhibition in assay [1] is 55% (active); in assay [4] it was 95% (active). In addition, the inhibition in assay [2] was 7%; in assay [3], -3%. The result in assay [5], in assay [6], in assay [7] and in assay [8] was inactive.

Take `COc1cccc2c(NN=Cc3ccccc3[N+](=O)[O-])ccnc12`: the growth inhibition in assay [1] is 43%; in assay [4], 99% (active). Further, the inhibition in assay [2] was 8%; in assay [3], -3%. Also, the result in assay [5], in assay [6], in assay [7] and in assay [8] was inactive.

As for `O=C(N[C@H]1CCN(Cc2ccc(OCCCN3CCCCC3)cc2)C1)c1ccc2ccccc2c1`, the growth inhibition in assay [1] is 32%; in assay [4], 97% (active). For the same compound, the inhibition in assay [2] is 8%; in assay [3], 5%. For the same compound, the result in assay [5], in assay [6], in assay [7] and in assay [8] was inactive.

Consider `CC1CCC(NCc2ccc3c(CNC4CCC(C)CC4)c(O)ccc3c2O)CC1` (stereo not given), for which the growth inhibition in assay [1] was 99% (active); in assay [4] it was 101% (active). Moreover, the figures for the inhibition in assay [2] and in assay [3] were 4% and -2%, respectively. Further, the outcome in assay [5], in assay [6], in assay [7] and in assay [8] was inactive.

Regarding `CCCN(Cc1nnc(-c2ccco2)o1)C(=O)C1CCN(c2ncc(C(F)(F)F)cc2Cl)CC1`, the figures for the growth inhibition in assay [1] and in assay [4] were 92% (active) and 98% (active), respectively. For the same compound, the inhibition in assay [2] is 19%; in assay [3], -6%. For the same compound, the outcome in assay [5], in assay [6], in assay [7] and in assay [8] was inactive.

With `C=CCOc1ccccc1CNCC(O)c1cc(Br)cs1` (stereo not given), the growth inhibition in assay [1] is 72% (active); in assay [4], 93% (active). In addition, the inhibition in assay [2] was 25%; in assay [3], -4%. Moreover, the outcome in assay [5], in assay [6], in assay [7] and in assay [8] was inactive.

For `CC(NC(C)c1cccc(Cl)c1)C(=O)Nc1cc(C(F)(F)F)ccc1N1CCOCC1` (stereo not given), the growth inhibition in assay [1] is 33%; in assay [4] it was 89% (active). The inhibition is 30% in assay [2] and 1% in assay [3]. Also, the outcome in assay [5], in assay [6], in assay [7] and in assay [8] was inactive.

Turning to `CC(C)(C)c1ccc(C(=O)Nc2ccc(NC(=O)c3ccc([N+](=O)[O-])o3)cc2)cc1`, the growth inhibition in assay [1] was 4%; in assay [4], 81% (active). Besides, the inhibition in assay [2] was -2%; in assay [3], 2%. Besides, the outcome in assay [5], in assay [6], in assay [7] and in assay [8] was inactive.

Consider `CC(C)[C@H](NC(=O)c1ccc(O)c(-c2ccc(Cl)c(Cl)c2)c1)C(=O)NCCN(C)C`, for which the growth inhibition in assay [1] is 1%; in assay [4], 92% (active). Further, the inhibition was -4% in assay [2] and -3% in assay [3]. Besides, the outcome in assay [5], in assay [6], in assay [7] and in assay [8] was inactive.

Take `COc1ccc(NC(=O)[C@H](CC(C)C)Nc2cc(C)nc(NCCc3ccccc3OC)n2)cc1`: the growth inhibition in assay [1] is 68% (active); in assay [4], 99% (active). In addition, the inhibition in assay [2] is 9%; in assay [3] it was -3%. In addition, the outcome in assay [5], in assay [6], in assay [7] and in assay [8] was inactive.

For the compound `O=C(/C=C/c1ccc(Cl)c(Cl)c1)NCCCCCN1CCCC(CCCNC(=O)Nc2ccc(C(F)(F)F)cc2)C1` (stereo not given), the growth inhibition is 48% in assay [1] and 101% (active) in assay [4]. The inhibition in assay [2] was 58% (active); in assay [3] it was -4%. Besides, the result in assay [5], in assay [6], in assay [7] and in assay [8] was inactive.

By inhibition is commonly meant the relative decrease from the control value, in per cent.
